Hits are enriched below; roughly 0.98% of the tested compounds scored in any of these assays.
RTF Ca sens inh: cardiac RTF calcium desensitization; 340,000 tested, 0.12% active; IANBD-labeled cardiac RTF, Ca2+ fluorescence; AID 493244; P19429+P45379; inhibition, % at 7.15 µM;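 active = inhibition above the mean inhibition of all tested compounds plus 3 SD, cut at about 17% in these data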;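 also: assay run at fixed EC70 calcium of 1.6 mM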
cardiac RTF act: increases calcium sensitivity of human cardiac regulated thin filaments | AID 493008 | activation, % at 7.2 µM | IANBD-labeled TnC RTF fluorescence at EC20 calcium; 0% EC20 calcium, 100% full calcium | P19429+P45379 | 340,000 tested, 0.24% active;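 active = activation above the mean over all tested compounds plus 3 SD, cut at about 30% in these data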;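 also: rise in fluorescence read as greater calcium sensitivity of cardiac thin filaments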
LANA DNA inh: blocks KSHV LANA C-terminal domain binding to DNA | MBP-C-LANA/FAM-LBS DNA binding, fluorescence polarization | inhibition, % at 9 µM | 340,000 tested, 0.078% active;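 active = highest replicate inhibition at or above 60% at 9 µM, even if other replicates fall short; inactive = all replicates below 60% inhibition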
Keap1-Nrf2 PPI: Keap1-Nrf2 (human) interaction inhibition; Keap1 Kelch-Nrf2 peptide fluorescence polarization, 1536-well; AID 504523; 340,000 tested, 0.15% active; inhibition, % at 9.4 µM; in the data active = inhibition above about 12%;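 also: human Keap1 Kelch domain with fluorescein labeled Nrf2 9mer peptide probe; higher means more block of Keap1 binding to Nrf2 peptide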
LANA-H2A inh: blocks KSHV LANA binding to histone H2A/H2B. Q9QR71. cell-free LANA-H2A/H2B peptide, fluorescence polarization. inhibition, % (no concentration beside the values). 320,000 tested, 0.6% active. AID 2629; in the data active = inhibition mostly above about 10%, no sharp cut-off; inactive = mostly below about 6.7%
Target sequence (Q9QR71 whole entry, looked up): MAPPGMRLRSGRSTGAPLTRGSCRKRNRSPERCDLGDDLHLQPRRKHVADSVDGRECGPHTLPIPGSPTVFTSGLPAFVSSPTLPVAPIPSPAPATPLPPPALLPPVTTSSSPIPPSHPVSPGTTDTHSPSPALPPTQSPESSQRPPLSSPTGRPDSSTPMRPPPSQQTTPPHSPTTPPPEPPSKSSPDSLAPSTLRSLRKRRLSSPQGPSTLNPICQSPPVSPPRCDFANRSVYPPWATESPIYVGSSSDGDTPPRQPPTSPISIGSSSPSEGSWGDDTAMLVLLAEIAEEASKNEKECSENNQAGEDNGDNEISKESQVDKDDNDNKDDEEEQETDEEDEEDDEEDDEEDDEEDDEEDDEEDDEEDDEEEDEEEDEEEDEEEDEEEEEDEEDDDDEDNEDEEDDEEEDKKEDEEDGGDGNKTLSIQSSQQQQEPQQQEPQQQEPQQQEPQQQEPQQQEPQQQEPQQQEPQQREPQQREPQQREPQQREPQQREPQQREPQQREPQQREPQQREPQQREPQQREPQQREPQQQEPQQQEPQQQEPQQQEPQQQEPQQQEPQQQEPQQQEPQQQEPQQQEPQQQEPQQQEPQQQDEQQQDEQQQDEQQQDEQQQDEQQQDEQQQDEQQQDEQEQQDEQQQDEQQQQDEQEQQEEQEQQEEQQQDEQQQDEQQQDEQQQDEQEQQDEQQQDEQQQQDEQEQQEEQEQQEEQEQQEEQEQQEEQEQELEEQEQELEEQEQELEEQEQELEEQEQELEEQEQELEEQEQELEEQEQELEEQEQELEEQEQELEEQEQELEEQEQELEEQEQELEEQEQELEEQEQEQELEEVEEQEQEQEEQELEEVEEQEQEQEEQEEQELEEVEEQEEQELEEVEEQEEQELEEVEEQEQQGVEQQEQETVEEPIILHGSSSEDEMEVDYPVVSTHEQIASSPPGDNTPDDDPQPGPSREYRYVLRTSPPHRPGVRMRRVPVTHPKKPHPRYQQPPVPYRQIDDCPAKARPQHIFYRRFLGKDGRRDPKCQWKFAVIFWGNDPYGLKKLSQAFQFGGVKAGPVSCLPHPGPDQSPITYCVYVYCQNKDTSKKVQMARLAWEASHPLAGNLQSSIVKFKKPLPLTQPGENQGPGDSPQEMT
Large screens that a line does not name were inactive; ! = not confirmed by another sample.

Cc1ccc(-c2csc3ncnc(-n4cnc5ccccc54)c23)cc1	none
O=C1S/C(=C/c2ccccc2)C(=O)N1CC(O)Cn1c2ccccc2c2ccccc21 (configuration not stated)	none
COc1cccc(-c2c(C#N)c(N)nc3c2c(C)nn3-c2ccccc2)c1O	none
C[C@@H]1NC(=O)c2cc([N+](=O)[O-])cc(I)c2NCC[C@@H](C(N)=O)NC(=O)[C@H](CC(N)=O)NC1=O	LANA-H2A inh 18.4
O=C(COC(=O)c1nc(Cl)ccc1Cl)NCc1ccccc1	LANA-H2A inh 14
c1ccc2c(c1)Oc1ccccc1S2	LANA-H2A inh 42
COc1ccc(C2C(C#N)=C(N)SC(N)=C2C#N)cc1OC	cardiac RTF act 36
CCC(C)N1CCC(Oc2ccc(C(=O)NCc3ccccn3)cc2)CC1 (configuration not stated)	LANA-H2A inh 175
O=[N+]([O-])CC1(n2nc3ccccc3n2)CCCCC1	none
COc1cccc(C(=O)NC2CC3CCCC(C2)N3CC(=O)Nc2ccc(N(C)C)cc2)c1 (configuration not stated)	LANA-H2A inh 27.0
O=C1C(=Cc2ccc(Br)o2)C(=O)c2ccccc21	RTF Ca sens inh 33.1, LANA DNA inh 105.5, Keap1-Nrf2 PPI inconclusive
Cc1ccc(S(=O)(=O)Nc2c(NC3CCCCC3)c3ccccc3oc2=O)c(C)c1	none
O=C(Nc1ccccc1)C1=C[C@@H](c2ccc3c(c2)OCO3)C[C@@H](OCCCCO)O1	none
CCn1cc(C(=O)OCC(=O)N(C)Cc2ccccc2)c(=O)c2ccc(C)nc21	LANA-H2A inh 61
CN1C[C@@H]2[C@@H]3C(=O)N(C)C(=O)[C@@H]3[C@](C)(C1=O)N2C(=O)c1ccc(C(C)(C)C)cc1	none (no result: LANA-H2A inh)
CC(C)=N/N=C1\NC(=O)C(C)S1 (configuration not stated)	none
COc1ccc(N=Cc2cc3c(cc2O)OC(N)=C(C#N)C3c2ccccc2)cc1 (configuration not stated)	cardiac RTF act 71
Cc1ccccc1OC(C)C(=O)Nc1ccc2c(c1)OCCO2 (configuration not stated)	none
C#CCOCCOCCOCCNc1nc(N2CCN(C(=O)[C@H](CCC(=O)O)n3cc([C@@H](N)CO)nn3)CC2)nc(N2CCN(C(=O)[C@H](CCC(=O)O)n3cc([C@@H](N)CCSC)nn3)CC2)n1	none
O=C(CCl)N1c2ccccc2Oc2ccc3ccccc3c21	cardiac RTF act 226 (no result: LANA-H2A inh)
Cc1cccc(-n2c(C)cc(/C=C3\C(=N)N4N=C(CC(C)C)SC4=NC3=O)c2C)c1	none
CC1CC1C(=O)OCC(=O)Nc1ccccc1Oc1ccccc1 (configuration not stated)	LANA-H2A inh 35
COc1ccc(-n2c(O)c(C=Nc3ccccc3)c3ccccc3c2=O)cc1	none
C=CCN1C(=O)/C(=C2\SC(N3CCOCC3)=NC2=O)c2cc(Br)ccc21	LANA-H2A inh 19
N#C/C(=C\c1ccc(O)c(O)c1)C(=O)c1ccc(O)c(O)c1	LANA DNA inh 69
O=C(NCC(=O)N1CCN(c2ncccn2)CC1)c1cccs1	none
CC(C)C(C)NC(=O)CN1C(=O)NC2(CCCCCC2)C1=O (configuration not stated)	none
O=S(=O)(NC1CC2CCC1C2)c1ccc2c(c1)OCCO2 (configuration not stated)	LANA-H2A inh 20
COc1cc(NC(=O)[C@H]2CSCN2C(=O)[C@@H]2CCC(=O)N2)cc(OC)c1OC	LANA-H2A inh 14.3
O=C(N/C(=C/c1ccc([N+](=O)[O-])cc1)C(=O)N1CCOCC1)c1ccco1	LANA-H2A inh 14
N#Cc1ccccc1/C=N/Nc1nc(-c2ccccc2)c2cc(Cl)ccc2n1	LANA-H2A inh 55.0
Cc1nnc(SCC2=C(C(=O)O)N3C(=O)C(NC(=O)COc4ccccc4)C3SC2)s1 (configuration not stated)	none (no result: LANA-H2A inh)
O=C(CNC(=O)c1ccccc1)OCCCOC(=O)CNC(=O)c1ccccc1	none
O=C1OCc2ccc(NC(=O)C3CC3)cc21	LANA DNA inh 84
C#CCN1c2ccccc2Sc2cccnc21	cardiac RTF act 29.7
COc1ccc(N=Nc2[nH]c3ccc(C)cc3c2O)cc1	none
CC(C)(C)c1ccc(SCCc2cccnc2)cc1	LANA-H2A inh 14
Nc1nnc(-c2cccc(Cl)c2Cl)c(N)n1	LANA-H2A inh 11!
Cc1ccc(C)c2nc3sc(C(=O)N4CCOCC4)c(N)c3cc12	none
O=C(COC(=O)c1nc(Cl)ccc1Cl)c1ccccc1Cl	none
Cc1ccc(C(=O)NCCc2c[nH]c3ccccc23)s1	none
COC(=O)c1ccc(NC(=O)COC(=O)c2cccc3c(=O)c(C)c(-c4ccccc4)oc23)cc1	none
CC(C)CC(=O)Nc1nnc(S(=O)(=O)Nc2ccccc2)s1	none
COc1ccc(/C=C/C(=O)NC(=S)Nc2ccccn2)cc1	none
COc1ccccc1/C=C/C(=O)NC(=S)Nc1ccccn1	LANA-H2A inh 8.0
CCCCN(C)C(=O)c1ccc(CS(=O)(=O)c2ccccc2C)o1	none
Oc1c(N=NC(=S)Nc2ccccc2F)c2ccccc2n1Cc1ccc(Cl)cc1	LANA-H2A inh 21
O=C(/C=C/c1ccc([N+](=O)[O-])cc1)c1cccs1	none
NC(=O)c1c(-c2ccccc2)oc2ccc(O)cc12	LANA-H2A inh 17
FC(F)(F)c1cccnc1-n1cncn1	LANA-H2A inh 12.7
COc1ccc(NC(=S)NNC(=O)OC(C)(C)C)cc1OC	LANA-H2A inh 33
CCOC(=O)/C(=N\Nc1ccc(C(C)=O)cc1)c1csc(Nc2ccccc2)n1	cardiac RTF act 131.4
Cc1ccc2c(c1)nnn2C1CCN(S(=O)(=O)c2ccc(C(=O)O)cc2)CC1	LANA-H2A inh 125.9
Cc1cc(O)cc(C)c1NS(=O)(=O)c1ccc2ccccc2c1	none
C=CCOC(=O)C1=C[C@@H](c2csc3ccccc23)C[C@@H](OCc2ccc(CO)cc2)O1	none
O=C(CN1C(=O)NC2(CCCCCC2)C1=O)NCCc1ccccc1	LANA-H2A inh 186
Cc1cccc(-c2nnc(SCC(=O)NC3CC3)n2C)c1	LANA-H2A inh 12
CCS(=O)(=O)N1Cc2ccccc2CC1C(=O)N(C)CC(=O)Nc1ccc(F)c(F)c1F (configuration not stated)	LANA-H2A inh 32

Screening results (PubChem BioAssay)
